Screens as filed in PubChem.
HCMV inh: human cytomegalovirus inhibition; HFF cells, HCMV-luciferase reporter, 72 h; stronger effect = lower value; AID 1259415; hit rate 4.5% among 410,000; activity change, negative = inhibition, % at 57.5 µM; in the data active = activity change below about -60%; inconclusive = no clear call, values can overlap the other calls; inactive = above about -39%
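Two-dose cell screen: HFF monolayers treated with compounds and infected with luciferase-expressing HCMV at 1 PFU/cell, 72 h at 37C, then lysed for luciferase measurement.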
LASV entry inh: blocks Lassa virus binding to or entry into cells | Potency, µM (highest dose often 37.9 µM), usual class: inhibitors | Lassa virus pseudotype entry inhibition, cell reporter | hit rate 1.2% among 300,000; calls by dose curve; tested in HEK293 cells; note: nearly all actives have a fitted effect of over 50% in size
Marburg entry inh: inhibitors of Marburg virus binding or cell entry | hit rate 1.8% among 300,000 | Marburg virus pseudotyped entry inhibition, cell reporter | Potency, µM (top dose mostly 37.8 µM), hits mostly inhibitors; calls by dose curve; tested in HEK293 cells
FMDV inh: foot and mouth disease virus antiviral activity | FMDV antiviral cell-based qHTS | Potency, µM (series often up to 57.9 µM), actives largely listed as inhibitors | hit rate 1.2% among 410,000; calls by dose curve; tested in HEK293T cells; note: read-out not given here; nearly all actives have a fitted effect of over 45% in size
Numbers stand for hits; - = inactive; ? = inconclusive; . = no result shown; ! = a repeat was not active. This is a sample that favours compounds with a hit; in the whole collection about 6.2% have one here.

SMILES	HCMV inh	LASV entry inh	Marburg entry inh	FMDV inh
CN=c1scc(C)n1/N=C/c1ccc(O)cc1O	-	?	?	?
Cc1cccc2sc(N(CCN(C)C)C(=O)/C=C/c3cccs3)nc12	-77	?	?	?
CCCc1nc(SC)ncc1C(=O)N1CCN(c2ccc(Cl)cc2)CC1	-	-	.	?
CN(C)c1ccc(/C=C2/C(=O)Nc3ccccc32)cc1	.	.	2µM	-
CS(=O)(=O)N1CCN(c2ccccc2NC(=O)c2ccc([N+](=O)[O-])o2)CC1	-83	?	?	?
COCC=CC1=CC2=CC(=O)C(C)(OC(=O)c3cnc4ccccc4n3)C(=O)C2=CN1CCc1c[nH]c2ccccc12 (stereo not given)	.	.	-	.
O=C(c1ccc(Oc2ccc(C(F)(F)F)cc2[N+](=O)[O-])cc1)N1CCOCC1	-82.5	?	?	?
CCOCCCNCc1ccc(OC)cc1	-	-	-	-
CO/N=C(/COc1ccc(F)cc1)c1ccc(OC)cc1	-103	-	?	-
COc1ccc(Cl)cc1NC(=O)C(C)n1c(=O)cc(C(F)(F)F)c2c(C)nn(C)c21 (stereo not given)	-	-	.	-
COc1ccc(-c2csc3ncnc(N4CCN(Cc5ccccc5)CC4)c23)cc1	-89	-	-	22µM
Cc1cc(-n2c(C)cc(C(=O)COc3cccnc3[N+](=O)[O-])c2C)no1	-	-	-	-
FC(F)(F)c1ccccc1-c1nccc(NCc2ccccc2)n1	.	.	.	-
O=C1c2ccccc2NC2(c3ccccc3)c3ccccc3-n3nncc3CN12 (stereo not given)	-	.	.	.
COc1ccc(C(c2nnnn2Cc2ccc(F)cc2)N2CCN(c3ccc(OC)cc3)CC2)cc1 (stereo not given)	-	3.16µM	?	-
O=C(c1ccco1)N1CCN(C(=O)c2cc3sccc3n2Cc2ccccc2)CC1	-70.9	?	-	-
Cn1cnc([N+](=O)[O-])c1Sc1ccc([N+](=O)[O-])cc1	-	-	?	22.4µM
Cc1ccc(-c2noc(CCC(=O)Nc3cc(C)ccn3)n2)cc1	-71.5	-	-	-
CN(C)CC(C)(C)CNC(=O)c1cnn(-c2ncc3c(n2)-c2ccccc2CC3)c1-c1ccco1	.	.	.	-
N#CC(c1ccc(Cl)cc1)c1ccc2c(C(F)(F)F)cc(C(F)(F)F)nc2n1 (stereo not given)	-106	2.8µM	3.2µM	?
O=C(Cn1cnc2onc(-c3ccc(F)cc3)c2c1=O)Nc1ccc(F)c(Cl)c1	?	?	.	-
COc1ccccc1NC(=O)c1ccc(S(=O)(=O)N2CCCC(C)C2)cc1 (stereo not given)	-63.5	-	-	-
Cc1cccc(NC(=O)c2ccc(F)c(S(=O)(=O)N3CCC4(CC3)OCCO4)c2)c1	-	-	.	-
O=C1N(c2ccccc2)C[C@@H]2C[C@@H](c3cccs3)N3CCC[C@@]123	?	.	.	-
c1ccc(-c2sc3ccccc3c2-c2ccc(OCCN3CCCCC3)cc2)cc1	-64	.	.	-
SMILES	HCMV inh	LASV entry inh	Marburg entry inh	FMDV inh
CC(C)(O)C#Cc1ccc([C@@H]2C[C@H]3CN(c4ccccc4)C(=O)[C@]34CCCN24)s1	-99.2	?	?	-
C=CCNC(=O)/C(C#N)=C\c1cc(Cl)c(O)c(OCC)c1	-	-	-	-
COc1cc(OC)c(NC(=O)Cn2c(=O)cc(C(F)(F)F)c3c(C)nn(C)c32)cc1Cl	-	-	.	-
CN(C(=O)CNC(=O)OCc1ccccc1)c1ccc(Br)cc1C(=O)c1ccccc1Cl	?	?	5.8µM	?
Cc1cc(C)cc(NC(=O)CSc2ccc(-c3cccs3)nn2)c1	?	?	7.1µM	?
COCCNC(=S)N/N=C(\C)c1ccc(OC)cc1	-	?	-	-
CCN1[C@H](C(=O)OC)[C@@H](CO)[C@@H]2Cn3c(ccc(Br)c3=O)[C@@H]21	-	.	.	.
O=[N+]([O-])c1ccc(Cl)c(C[n+]2cccc3ccccc32)c1	-	.	.	-
Cc1ccc(CN2CC(C(=O)N3CCN(c4ccccc4O)CC3)CC2=O)cc1 (stereo not given)	-	11.2µM	-	?
O=C(Cn1c(SCC(=O)Nc2ccc(F)cc2)nc2ccccc21)NCc1ccccc1Cl	?	-	.	-
CCOc1ccc(C2CC(=O)Nc3c2c(=O)nc(SCc2ccccc2C)n3C)cc1OC (stereo not given)	-	-	-	-
Cc1ccc(-c2nnc(Nc3ccc(Br)cc3)c3ccccc23)cc1S(=O)(=O)N1CCN(C)CC1	-	11.2µM	.	-
Nc1ccc(Cl)cc1/C(=N\O)c1ccccc1	.	.	-	.
COc1cccc(CN2C(=O)NC(C)(C3CCN(Cc4cc(Cl)ccc4O)CC3)C2=O)c1OC (stereo not given)	.	.	.	-
Cc1noc2ncnc(N3CCN(c4ccc(F)cc4)CC3)c12	-68	-	-	?
Cc1cccc(NC(=O)CNC(=O)C23CC4CC(CC(Cl)(C4)C2)C3)n1	-	-	-	-
CCc1cccc(NC(=O)C2CCN(S(=O)(=O)c3cccc(-c4noc(C)n4)c3)CC2)c1	-61.0	?	.	-
Cc1ccc(N2C(=O)c3cccc([N+](=O)[O-])c3C2=O)cc1C	-	-	-	-
Cn1c(N=Nc2ccccc2)nc2ccccc21	-	?	?	-
COc1ccc(C(NC(=O)c2cccnc2)c2cc(Cl)c3cccnc3c2O)cc1OC (stereo not given)	-97	16µM	7.1µM	?
COc1ccc(CNC(=O)Cn2c(=O)oc3cc(S(=O)(=O)N4CCCC4)ccc32)cc1	-	?	?	-
CCN1C(=O)NC(c2cccc(F)c2)C(C(=O)OC)=C1C (stereo not given)	.	.	-	.
COc1ccc(-c2ccccc2-c2noc3ccccc23)cc1	-	.	.	.
CC1=CC(C)(C)N(S(=O)(=O)c2ccc(F)cc2)c2ccccc21	-	-	?	?
CC(=O)c1cccc(N=c2scc(-c3ccc(S(=O)(=O)N4CCOCC4)cc3)n2CCO)c1	-98	?	?	20µM
SMILES	HCMV inh	LASV entry inh	Marburg entry inh	FMDV inh
COc1ccccc1C1CN(Cc2c(C)nc3sccn23)Cc2ccccc2O1 (stereo not given)	.	.	.	-
O=C(O)CCCc1ccc(N(CCCl)CCCl)cc1	-	-	3.16µM!	-
CCCCCCN1C[C@@H](n2cc(-c3ccc(F)cc3)nn2)[C@H](O)C[C@@H]1c1ccc(OC)cc1	-	.	.	?
O=C(Nc1cc(Cl)ccc1Cl)C1(c2cccs2)CCOCC1	-	?	.	-
COc1cc(C2C(C#N)=C(N)Oc3cc(O)ccc32)cc(OC)c1OC (stereo not given)	-89.1	?	1.83µM	.
CC(C)(CNC(=O)c1cc([N+](=O)[O-])ccc1N1CCC(Cc2ccccc2)CC1)N1CCOCC1	-63	.	.	-
CCN(CC)CCCNC(=O)c1nn(-c2ccc(C)cc2)c(=O)c2c1c1ccccc1n2C	-	-	?	-
